TDP43 rescue: rescues yeast growth from TDP-43 toxicity. TDP-43 expressing yeast growth rescue, BacTiter-Glo, 24 h. Potency, µM (titrated, usually from 46.1 µM), for the others: at the highest dose growth rescue (activation), usual class: activators. hit rate 1.8% among 410,000. AID 652104; also: % of control where 0% means no effect; nearly all actives have a fitted effect of over 50% in size
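Yeast expressing TDP-43 (pregrown in raffinose, seeded at OD600=0.02 in galactose medium) exposed to compounds 24 hr at 30 deg C. Growth read by BacTiter-Glo luminescence; rescue of toxicity appears as increased signal.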
aSyn yeast inh: alpha-synuclein toxicity inhibition in yeast; Yeast expressing alpha-synuclein, growth rescue, BacTiter-Glo, 24 h; Potency, µM (titrated, usually from 46.1 µM), without a hit: at the top dose growth rescue (activation), hits mostly activators; hit rate 0.14% among 370,000; AID 652106; also: % of control where 0% means no effect; nearly all actives have a fitted effect of over 65% in size
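Screening used galactose-induced yeast with toxic alpha-synuclein levels, exposed to compound for 24 hr at 30 deg C. Cell growth, read with BacTiter-Glo luminescence, gave the measured signal.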
Abeta yeast res: compounds reversing amyloid beta toxicity in yeast; yeast expressing A-beta42, growth rescue, OD600, 48 h; response scale: 0% DMSO, 100% iron-clioquinol control; Potency, µM (series often up to 46.1 µM), actives largely listed as activators; hit rate 0.063% among 410,000; AID 1347071; also: nearly all actives have a fitted effect of over 55% in size
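Yeast growth medium received pinned compounds, then yeast cells expressing toxic A-beta were added; plates incubated at 30 C for 48 hr. Growth read as absorbance at 600 nm, normalized to DMSO and equimolar FeCl3 plus clioquinol controls.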
FUS suppressor: FUS proteinopathy suppression in yeast. S. cerevisiae FUS-expressing, growth rescue, OD600, 24 h. Potency, µM (top dose mostly 76.6 µM), most hits filed as activators. hit rate 0.24% among 390,000;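 also: plate controls were DMSO vehicle for no effect and reference control for full effect; nearly all actives have a fitted effect of over 55% in size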
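Steps: raffinose overnight preculture; dilution to OD 0.005 in 2% galactose minimal medium; compound addition (concentration series); 24hr at 30C, 99% humidity; absorbance read at 600 nm.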
Numbers without * were called inactive; i = inactive; ? = inconclusive; · = not tested or not shown; [ ] = remark or other dose. Rows were chosen to be rich in hits. Some 2.1% of all compounds tested hit in one or more screens of this group. Calls follow the shape of the dose curve; as a rule, active = well fitted curve in the direction sought with a large enough effect; inconclusive = small, poorly fitted or top-dose-only effect, or another doubt; inactive = no such curve, though single readings can be large; an effect the other way counts as inactive or inconclusive. Potency is read from the fitted curve at half-maximal effect.

SMILES	TDP43 rescue	aSyn yeast inh	Abeta yeast res	FUS suppressor
CCCCC[C@@H]1CCCCC[C@@H](O)C[C@H](O)[C@H](O)/C=C/C(=O)O1	?	0%	i	i
CC(C)CC(NC(=O)CCCNC(=O)CCC(=O)OC1O[C@H]2OC3(C)CC[C@H]4[C@H](C)CCC(C1C)C24OO3)C(=O)O (some centres not stated)	20µM*	-2%	i	i
Nc1c(Br)cc([N+](=O)[O-])cc1[N+](=O)[O-]	13µM*	1%	i	i
[Hg+][c]1ccccc1	·	-79%	·	·
CC(C)(C)c1ccc(OCCON2C(=O)CCC2=O)c(Cl)c1	13µM*	1%	i	i
COC(=O)C1=C(c2ccc(Cl)c(C(F)(F)F)c2)C[C@@H]2CC[C@H]1N2C(=O)NCCO	-1%	3%	i	i
Cc1ccc(CN(C)C(=O)c2cccc(S(=O)(=O)N3CCN(c4ccccc4)CC3)c2)cc1	?	15%	i	·
Cc1cccc(C)c1NC(=O)c1cccn(Cc2ccc3c(c2)OC(F)(F)O3)c1=O	20µM*	1%	i	?
CC(=O)c1cn(CCCOc2ccccc2)c2ccccc12	11µM*	14%	i	i
COc1cc(O)c(C(=O)O)c(-c2cc(O)c(O)cc2C)c1	17%	14µM*	?	i
COC(=O)C1=C(c2ccc3ccccc3c2)C[C@@H]2CC[C@H]1N2C(=O)NCc1ccco1	38%	23%	i	i
CCC12CN3CC(CC)(CN(C1)C3c1cccnc1)C2=O (configuration not stated)	6%	2%	i	i
c1ccc(N2CCN(c3ncnc4c3nc3n4CCCC3)CC2)cc1	?	·	i	i
CCOc1ccc(C(=O)Nc2cc(NC(=O)c3ccco3)ccc2OC)cc1Br	?	·	i	i
C[C@@H]1O[C@@H](O[C@@H]2C=C3CC[C@@H]4[C@@H](CC[C@]5(C)[C@H](c6ccc(=O)oc6)CC[C@@]45O)[C@@]3(C)CC2)[C@H](O)[C@H](O)[C@H]1O	·	0%	·	·
CN(CC(=O)NC1CCCC1)S(=O)(=O)c1cccc(Cl)c1	?	6%	i	i
Cc1ccccc1C(=O)Nc1cc(-c2ccc(Cl)cc2)nn1-c1ccccc1	?	·	i	i
COc1ccc(Cl)cc1NC(=O)CCn1c(=O)oc2ccccc21	13µM*	8%	i	i
Cc1ccc(Cl)cc1N1CCN(c2ncnc3c2nc2n3CCCC2)CC1	14µM*	·	i	i
O=C(Nc1ccc2c(c1)OCCO2)c1cccn(Cc2cccc([N+](=O)[O-])c2)c1=O	-1%	·	i	i
O=c1oc2ccccc2c(O)c1[C@H]1c2ccc(O)cc2Oc2c1c(=O)oc1ccccc21	5.6µM*	0.56µM*	i	i
C[C@H]1[C@H](OC(=O)CCC(=O)NCc2ccc(C(=O)O)cc2)O[C@@H]2O[C@@]3(C)CC[C@H]4[C@H](C)CC[C@@H]1C24OO3	22µM*	-9%	i	i
CC12CC(=O)C3C(CCC4CC=CCC43C)C1CCC2=O (configuration not stated)	10µM*	9%	i	·
O=P(Nc1cccc(Cl)c1)(Oc1ccccc1)Oc1ccccc1	-16%[1.82 µM]	22µM*	?	i
CCCCCCCCN1C(=O)[C@H](CC(=O)NCCc2ccccc2OC)C[C@@]2(C(=O)OC)CCCCC=C12	?	?	i	?
SMILES	TDP43 rescue	aSyn yeast inh	Abeta yeast res	FUS suppressor
Cc1oc(-c2ccccc2)nc1CN1C(=O)CN=C(c2ccccc2)c2ccccc21	?	-7%	i	i
CC1C(OC(=O)CCC(=O)NC(C)(C)CO)O[C@H]2OC3(C)CC[C@H]4[C@H](C)CCC1C24OO3 (some centres not stated)	22µM*	-10%	i	i
Cc1ccc(S(=O)(=O)N(C)C[C@@H]2Oc3ncc(Br)cc3C(=O)N([C@H](C)CO)C[C@@H]2C)cc1	6%	8%	i	i
COc1ccccc1C(=O)Nc1ccc2c(c1)CC1(C(=O)N(C)C(=O)N(C)C1=O)C1CCCN21 (configuration not stated)	-9%	-2%	i	40µM*
Cc1ccc(NC(=O)CCSc2nnc(Cc3ccccc3)o2)cc1	18µM*	5%	i	·
COc1ccc(/C=C/c2nc(-c3ccccc3O)n(-c3ccccc3)n2)cc1OC	?	·	i	i
Cc1cccc(-c2nc(CN3C(=O)CN=C(c4ccccc4)c4ccccc43)c(C)o2)c1	35µM*	·	i	i
C[C@]12Cc3cn4c(nc3C=C1CCC1C2CC[C@@]2(C)[C@H]1CC[C@@]2(O)C#N)nc1ccccc14 (some centres not stated)	·	19%	·	·
O=c1[nH]c2ccccc2n1C1CCN(C(c2cccc3ccccc23)c2nnnn2Cc2ccccc2)CC1 (configuration not stated)	13%	1%	i	?
COC(=O)c1ccc(COC(=O)c2nn(C)c(=O)c3ccccc23)cc1	0%	?	i	i
CSCCC(c1nnnn1-c1ccc2c(c1)OCCO2)N1CCC(n2c(=O)[nH]c3ccccc32)CC1 (configuration not stated)	12%	1%	i	25µM*
Cc1cccc(-n2c(/C=C/c3ccccc3O)nc3ccccc3c2=O)c1	18%	·	i	i
COc1cc2c(c3oc4cccc(O)c4c(=O)c13)[C@@H]1C=CO[C@@H]1O2	·	·	·	i
c1cc2c(cc1[C@H]1OCC3C1CO[C@@H]3c1ccc3c(c1)OCO3)OCO2 (some centres not stated)	11µM*	6%	i	?
O=C(Nc1ccc2c(c1)OCCO2)c1cccn(Cc2ccccc2)c1=O	20µM*	·	i	i
COc1ccc(-c2cc(C(=O)N3CCN(c4ccccc4OC)CC3)c3cc(C(C)C)ccc3n2)cc1	?	·	i	i
COC(=O)C1=C(c2ccc(Cl)c(C(F)(F)F)c2)C[C@@H]2CC[C@H]1N2C(=O)NCCOc1ccc(OC)cc1	11µM*	?	i	?
COc1ccc(N2C(=O)CC(N3CC=C(c4ccccc4)CC3)C2=O)cc1 (configuration not stated)	22µM*	?	i	i
